RORgamma inh – blocks mouse ROR gamma transcriptional activity; 310,000 tested, 5.4% active; Drosophila S2 Gal4-RORgamma UAS-luciferase reporter, 20 h; Potency, µM (series often up to 53.6 µM), inactives show top-dose activity change, negative = inhibition, hits mostly inhibitors; P51450; also: nearly all actives have a fitted effect of over 60% in size
Target sequence (P51450 whole entry, looked up, the tested form may be a part): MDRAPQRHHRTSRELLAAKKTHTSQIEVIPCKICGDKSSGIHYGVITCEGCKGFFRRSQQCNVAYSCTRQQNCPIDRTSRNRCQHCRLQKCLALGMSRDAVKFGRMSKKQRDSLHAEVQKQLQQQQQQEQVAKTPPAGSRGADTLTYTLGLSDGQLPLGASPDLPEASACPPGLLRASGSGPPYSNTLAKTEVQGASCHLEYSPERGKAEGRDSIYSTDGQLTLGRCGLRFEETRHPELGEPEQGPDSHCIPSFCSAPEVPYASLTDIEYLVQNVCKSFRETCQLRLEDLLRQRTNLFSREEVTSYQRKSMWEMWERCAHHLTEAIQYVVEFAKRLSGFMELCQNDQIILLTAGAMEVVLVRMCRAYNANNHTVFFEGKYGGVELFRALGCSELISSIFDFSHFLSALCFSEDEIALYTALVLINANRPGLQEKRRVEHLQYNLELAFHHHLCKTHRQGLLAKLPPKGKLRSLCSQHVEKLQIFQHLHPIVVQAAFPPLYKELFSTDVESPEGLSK
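Luminescence from a UAS-regulated Photinus luciferase reporter in stably transfected Drosophila Schneider cells is measured; decreased signal marks ROR gamma inhibition. Fusion expression is induced by 700 uM copper sulfate for 20 hr.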
PLK1 PBD inh – blocks phosphopeptide binding to human PLK1 polo-box domain; P53350; Plk1 PBD binding of FITC phosphopeptide, fluorescence polarization; Potency, µM, for inactives: max response, negative = inhibition, usual class: inhibitors; 360,000 tested, 2.8% active; also: series mostly up to about 57 µM; nearly all actives have a fitted effect of over 65% in size
ALDH1A1 inh – ALDH1A1 (human) enzyme inhibition | Purified ALDH1A1, NADH fluorescence, propionaldehyde substrate | Potency, µM (titrated, usually from 75.3 µM), for the others: at the top dose activity, negative = inhibition, hits mostly inhibitors | 220,000 tested, 7.3% active | AID 1030; active = well fitted inhibition curve with a large enough effect, not every such curve was filed as active; inconclusive = small, poorly fitted or top-dose-only effect, or another doubt; inactive = no such curve, though single readings can be large or run the other way;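 also: plate controls were no enzyme wells and a reference inhibitor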
Sfp inh – blocks B. subtilis Sfp PPTase activity; 310,000 tested, 3.5% active; Potency, µM, for the others: largest response in the series, negative = inhibition, most hits filed as inhibitors; Biochemical Sfp PPTase activity, qHTS; AID 1490;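 also: the enzyme is Sfp with the accession as filed and its product quenches rhodamine fluorescence; 0% = enzyme reaction without inhibitor and -100% = no enzyme wells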
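Reaction rates are the 30-min fluorescence difference (ex 525, em 598 nm) in wells containing 15 nM Sfp, 5 uM rhodamine-CoA and 12.5 uM BHQ-2-YbbR at pH 7.6 with 10 mM MgCl2.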
VP16 counter – Gal4-VP16 reporter inhibition counter-screen; Drosophila S2 Gal4-VP16 UAS-luciferase, luminescence, 20 h; Potency, µM (series often up to 53.6 µM), for the others: top-dose activity, negative = inhibition, actives largely listed as inhibitors; 310,000 tested, 3.5% active; AID 2546;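 also: Gal4-VP16 expression switched on by copper sulfate through the metallothionein promoter; nearly all actives have a fitted effect of over 50% in size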
An asterisk follows results filed as active; ? = inconclusive; · = no result given; ! = not confirmed by another sample; [ ] = remark or other dose. Hits are enriched below; roughly 12% of the tested compounds scored in any of these assays. Unless noted, calls follow the shape of the dose curve; as a rule, active = well fitted curve in the direction sought with a large enough effect; inconclusive = small, poorly fitted or top-dose-only effect, or another doubt; inactive = no such curve, though single readings can be large; an effect the other way counts as inactive or inconclusive. Unless noted, % is scaled to controls: 0 for no effect and ±100 for the full control effect; potency is read from the fitted curve at half-maximal effect.

SMILES	RORgamma inh	PLK1 PBD inh	ALDH1A1 inh	Sfp inh	VP16 counter
CCOC(=O)c1c(NC(=O)Nc2ccc(Cl)cc2)sc(C)c1C	-42%	-1%	?	14%	?
N=c1c2c(-c3ccccc3)c(-c3ccccc3)n(Cc3ccco3)c2ncn1CCCO	3.2µM*	16%	?	?	3.2µM*
CC1CCCCN1S(=O)(=O)c1ccc(NC(=O)c2cccc(-n3cnnn3)c2)cc1 (configuration not stated)	7%[10 µM]	1%	25µM*	9%	1%
Cc1cc2nc(CSc3ccccc3)cc(=O)n2[nH]1	0%	21µM*	-4%	-15%	-12%
O=C(Cc1cc(=O)[nH][nH]1)N/N=C/c1c(Cl)cccc1Cl	21%	17µM*	11µM*!	50µM*	?
CCN(CC)S(=O)(=O)c1cc([N+](=O)[O-])ccc1NNC(=O)Nc1ccccc1OC	17%	-24%	?	50µM*	20%
N/N=C(/Cc1nc2ccccc2[nH]1)c1ccc([N+](=O)[O-])cc1	14µM*	-11%	?	-24%	?
Cc1cc(C(=O)CSc2nnnn2C)c(C)n1Cc1ccco1	3%	-2%	28µM*	-5%	-16%
CC(C)(O)C1CC[C@@]2(C)C3CCC4[C@@]5(C)CCCC(C)(C)C5C(O)C[C@]4(C)[C@]3(C)CC[C@@H]12 (some centres not stated)	-11%	·	-4%	19%	8%
COc1ccc(Oc2ncc3nc(CCc4ccccc4)c(=O)n(C[C@H]4CCCO4)c3n2)cc1	?	·	?	18%	?
Cc1ccc(CNC(=O)C2CC(c3cc(C(F)(F)F)cc(C(F)(F)F)c3)=NO2)o1 (configuration not stated)	33%	-11%	·	56µM*	6%
CN(C(=O)CSCC(=O)O)C1CCCCC1	-14%	-9%	2µM*	-13%	-1%
C(=N/Nc1nccs1)/c1cccnc1	?	-6%	5%	50µM*	-15%
CCOC(=O)c1ccc2c(c1)C(=O)N(C1CCCCC1)C2=O	13%	-5%	22µM*	-2%	-8%
CN(C)c1ccc(/C=N/NC(=O)c2ccc(NC(=O)c3ccccc3)cc2)cc1	30%	-7%	·	-3%	1%
COc1ccc(-n2c(Cc3cccn3C)nnc2SCC(=O)NC2CCCCC2)cc1	5%	3%	-13%	-1%	21%
CCN(CC)CCCN1C=C2C(=O)C(C)(OC(=O)c3cccs3)C(=O)C=C2C=C1CCCC(=O)OC (configuration not stated)	·	·	15%[13.5 µM]	-18%	·
Cc1ccsc1/C=N/NC(=O)c1cc(-c2ccncc2)nc2ccccc12	1.8µM*	-3%	?	-5%	8.9µM*
COc1ccc2ncc(S(=O)(=O)c3ccccc3)c(N3CCC4(CC3)OCCO4)c2c1	?	-6%	7.9µM*	6%	-2%
CC(=O)OC(C(=O)Nc1nccs1)c1ccccc1 (configuration not stated)	-20%	7%	·	19%	-1%
Cc1ccccc1/C=N/NC(=O)Cn1nnc(N)n1	-13%	-3%	7%	-9%	4%
Cc1ccc(CNC(=O)C2CC(c3cccc([N+](=O)[O-])c3)=NO2)o1 (configuration not stated)	37%	-10%	?	45µM*	18%
CSc1nc(N2CCOCC2)c2c(c1C#N)CC(C)(C)OC2	2%	-6%	-5%	17%	-23%
COc1ccc(C(=O)COC(=O)c2ccc(OC)c(OC)c2)cc1OC	-12%	-6%	9%	17%	2%
COc1ccc(C2/C(=C(\O)c3ccc4c(c3)OCCO4)C(=O)C(=O)N2c2nc(C)c(C(C)=O)s2)cc1 (configuration not stated)	-12%	-24%	·	45µM*	4%
SMILES	RORgamma inh	PLK1 PBD inh	ALDH1A1 inh	Sfp inh	VP16 counter
CSc1ccc(NC(=O)C2(C)CCN2C(=O)c2sccc2C)cc1 (configuration not stated)	·	-5%	·	·	·
COc1ccccc1NC(=O)c1ccc(-n2cccn2)c([N+](=O)[O-])c1	17%	-12%	25µM*	4%	-18%
O=C(OC(C(=O)NCc1ccccc1)c1ccccc1F)c1ccco1 (configuration not stated)	-9%	4%	·	-5%	-16%
COc1cccc(CNC(=O)c2ccc(CS(=O)Cc3ccccc3Cl)o2)c1 (configuration not stated)	·	-4%	·	·	·
COc1ccc(NC(=S)N2CCN(C(c3ccccc3)c3ccccc3)CC2)c(OC)c1	5µM*	-8%	4%	1%	?
CSc1oc(-c2cccs2)nc1S(=O)(=O)c1ccccc1	-19%	?	·	89µM*	-9%
O=Cc1ccccc1OS(=O)(=O)c1ccccc1	-5%	-5%	13µM*	1%	8%
CCCNC(=O)C1(C)CCN(C(=O)/C=C/c2ccccc2)C1 (configuration not stated)	·	0%	·	·	·
O=[N+]([O-])c1ccc(C2NS(=O)(=O)N=C3CCCCCN32)cc1 (configuration not stated)	1%	-4%	28µM*	50µM*	5%
COC(=O)C1=NN(C(=O)c2cccc(Br)c2)C(O)(c2ccc(Cl)cc2)C1 (configuration not stated)	-29%	-5%	-6%	20%	-30%
CCOc1ccccc1-n1nnnc1SCC(=O)N(C)C1CCS(=O)(=O)C1 (configuration not stated)	·	-3%	·	·	·
COc1cc(NC(=O)c2ccccc2)c(OC)cc1NC(C)=O	-11%	-2%	-8%	3%	-3%
COC(=O)[C@]12CCCCC=C1N(Cc1ccccc1)C(=O)[C@H](CC(=O)N1CCC(c3ccccc3)CC1)C2	·	5%	·	·	·
CC(C)(C)c1ccc(-c2cc(C(=O)NNC(=O)Nc3ccccc3)c3ccccc3n2)cc1	1µM*	?	-14%	11%	?
C/C(CC(=O)NC1CCCCC1)=N\NC(=O)c1ccccc1C	-1%	0%	·	12%	-4%
Cc1cc(C)c2cc(CN(Cc3nnnn3C3CCCCC3)CC3CCCO3)c(=O)[nH]c2c1 (configuration not stated)	6%	-2%	4.5µM*	-13%	-10%

Source: PubChem BioAssay
